Inconclusive results are not listed. Calls of active or inactive are those of the source. How the source made its calls, unless noted: active means hit-call score of the fitted dose curve at least 0.9, where 1 is the maximum; inconclusive means response in the unintended direction; inactive means score below 0.9.
Legend:
[1] = TOX21_p53_BLA_p2_viability: Viability Assessment in the Tox21 HCT-116 p53 Agonism Beta-lactamase Assay, Phase 2 (AID 2283591);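 further: compound exposure lasted 16 h at 37 °C; actives lower the ATP signal meaning cytotoxicity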
In short: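 HCT-116 p53-bla cells (4000/well) rested 5 h at 37C, then received compounds in DMSO (217-fold dilution) for 16 h at 37C, 5% CO2. After the CCF4 read, CellTiter-Glo was added; ATP luminescence was read after 30 min at room temperature.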

[2] = target: Cellular tumor antigen p53 (Homo sapiens) (UniProt P04637); assay: TOX21_p53_BLA_p2_ratio: Tox21 HCT-116 p53 Agonism Beta-lactamase Assay, Ratio, Phase 2 (AID 2283592)
Chain of Cellular tumor antigen p53 (Homo sapiens) (P04637 whole entry, looked up): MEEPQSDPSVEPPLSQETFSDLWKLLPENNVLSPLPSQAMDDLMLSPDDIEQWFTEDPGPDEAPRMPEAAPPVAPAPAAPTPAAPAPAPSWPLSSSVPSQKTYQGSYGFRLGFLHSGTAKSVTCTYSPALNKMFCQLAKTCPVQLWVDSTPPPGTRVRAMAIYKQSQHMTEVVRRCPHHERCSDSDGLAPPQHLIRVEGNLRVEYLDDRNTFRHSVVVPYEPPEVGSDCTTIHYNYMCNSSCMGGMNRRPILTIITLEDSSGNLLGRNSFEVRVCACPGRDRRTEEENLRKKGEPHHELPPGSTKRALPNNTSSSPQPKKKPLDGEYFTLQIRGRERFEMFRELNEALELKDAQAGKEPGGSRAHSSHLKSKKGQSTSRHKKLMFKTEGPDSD
In short: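 HCT116 cells carrying a p53-responsive beta-lactamase reporter were plated, incubated 5 h at 37C, then dosed with compounds in DMSO (217-fold dilution) for 16 h. CCF4-AM substrate was added for 2 h at room temperature; the 460/530 nm emission ratio gave gain-of-signal activity relative to DMSO.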

[3] = TOX21_p53_BLA_p3_viability: Viability Assessment in the Tox21 HCT-116 p53 Agonism Beta-lactamase Assay, Phase 3 (AID 2283593);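 further: cells exposed to compound for 16 h before reading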
In short: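 HCT-116 cells (4000/well) rested 5 h at 37C, then got DMSO compounds by pin tool (217-fold dilution) for 16 h at 37C, 5% CO2. After the bla read, CellTiter-Glo was added and luminescence read at 30 min, room temperature.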

[4] = target: Cellular tumor antigen p53 (Homo sapiens) (UniProt P04637); assay: TOX21_p53_BLA_p3_ratio: Tox21 HCT-116 p53 Agonism Beta-lactamase Assay, Ratio, Phase 3 (AID 2283596)
In short: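 HCT116 p53-bla cells (4000/well) given compound in DMSO (217-fold dilution) after 5 h, incubated 16 h at 37C. CCF4-AM substrate 2 h at room temperature; 460/530 nm emission ratio, gain fitted against DMSO.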

[5] = TOX21_p53_BLA_p4_viability: Viability Assessment in the Tox21 HCT-116 p53 Agonism Beta-lactamase Assay, Phase 4 (AID 2283597);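 further: hits lower the luminescence signal meaning cytotoxicity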
In short: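 HCT116 p53-bla cells (4000/well) rested 5 h at 37C, then received compounds in DMSO (217-fold dilution) for 16 h at 37C, 5% CO2. CellTiter-Glo was added after the CCF4-AM read, and luminescence was read after 30 min at room temperature.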

[6] = target: Cellular tumor antigen p53 (Homo sapiens) (UniProt P04637); assay: TOX21_p53_BLA_p5_ratio: Tox21 HCT-116 p53 Agonism Beta-lactamase Assay, Ratio, Phase 5 (AID 2283599)
In short: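 HCT-116 cells carrying a p53-inducible beta-lactamase reporter were seeded at 4000 cells/well and dosed after 5 h with compound in DMSO (217-fold dilution). After 16 h at 37C, CCF4-AM substrate was added for 2 h, and the 460/530 nm emission ratio was scored as gain-of-signal versus DMSO.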

[7] = TOX21_p53_BLA_p5_viability: Viability Assessment in the Tox21 HCT-116 p53 Agonism Beta-lactamase Assay, Phase 5 (AID 2283600)
In short: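 Cells were plated at 4000/well, rested 5 h at 37C, then given compounds in DMSO (217-fold dilution) for 16 h at 37C, 5% CO2. Following the CCF4-AM beta-lactamase read, CellTiter-Glo was added and luminescence was read after 30 min at room temperature.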

[8] = target: Cellular tumor antigen p53 (Homo sapiens) (UniProt P04637); assay: TOX21_p53_BLA_p4_ratio: Tox21 HCT-116 p53 Agonism Beta-lactamase Assay, Ratio, Phase 4 (AID 2283601)
In short: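 HCT116 cells carrying an inducible beta-lactamase reporter were plated at 4000 cells/well, rested 5 h, then exposed to compounds in DMSO (217-fold dilution) for 16 h at 37C. CCF4-AM substrate was loaded 2 h at room temperature; 460/530 nm emission ratio scored gain-of-signal versus DMSO.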

[9] = CCTE_Harrill_HTTr_Viability_MCF7: CCTE's 6-hour Cell Viability Assessment for the High-Throughput Transcriptomics (HTTr) Platform, in MCF-7 cells cultured in DMEM + 10% fetal bovine serum, Harrill Lab (AID 2284010; active means hit-call score of the fitted dose curve at least 0.9, where 1 is the maximum; inactive means score below 0.9)
In short: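 Cells were dosed with chemicals in an eight-point dilution series, imaged 6 hours later for propidium iodide uptake, and the endpoint was analyzed by bidirectional fitting against DMSO as negative control.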

[10] = CCTE_Harrill_HTTr_Apoptosis_MCF7: CCTE's 6-hour Apoptosis Assessment for the High-Throughput Transcriptomics (HTTr) Platform, in MCF-7 cells cultured in DMEM + 10% fetal bovine serum, Harrill Lab (AID 2284011; active means hit-call score of the fitted dose curve at least 0.9, where 1 is the maximum; inactive means score below 0.9)
In short: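 MCF-7 cells in DMEM + 10% fetal bovine serum were exposed to chemicals for 6 hours over an eight-point dilution series. Caspase-3/7 activation was imaged by high content imaging with CellEvent Caspase 3/7 Green; bidirectional fitting used DMSO as baseline.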

[11] = CCTE_Harrill_HTTr_CellCount_MCF7: CCTE's Cell Proliferation Assessment for the High-Throughput Transcriptomics (HTTr) Platform, Harrill Lab (AID 2284012);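 further: count of Hoechst-stained nuclei per well by high-content imaging in MCF-7 cells; cells exposed to compound for six hours; intended direction is loss of nuclei count meaning fewer cells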
In short: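 Chemicals in eight-point dilution series are added to MCF-7 cells for six hours, nuclei are stained with Hoechst and imaged, and per-well nuclei counts are fitted in both directions relative to DMSO controls.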

THRB (gene 7068) [12] = target: THRB (gene 7068) (UniProt P10828); assay: TOX21_TRB_BLA_Antagonist_Followup_ratio: Tox21 Thyroid Hormone Receptor beta Antagonism Beta-lactamase (BLA) Follow-Up Assay, Ratio (AID 2283958)
Chain of THRB (gene 7068) (P10828 whole entry, looked up, the tested form may be a part): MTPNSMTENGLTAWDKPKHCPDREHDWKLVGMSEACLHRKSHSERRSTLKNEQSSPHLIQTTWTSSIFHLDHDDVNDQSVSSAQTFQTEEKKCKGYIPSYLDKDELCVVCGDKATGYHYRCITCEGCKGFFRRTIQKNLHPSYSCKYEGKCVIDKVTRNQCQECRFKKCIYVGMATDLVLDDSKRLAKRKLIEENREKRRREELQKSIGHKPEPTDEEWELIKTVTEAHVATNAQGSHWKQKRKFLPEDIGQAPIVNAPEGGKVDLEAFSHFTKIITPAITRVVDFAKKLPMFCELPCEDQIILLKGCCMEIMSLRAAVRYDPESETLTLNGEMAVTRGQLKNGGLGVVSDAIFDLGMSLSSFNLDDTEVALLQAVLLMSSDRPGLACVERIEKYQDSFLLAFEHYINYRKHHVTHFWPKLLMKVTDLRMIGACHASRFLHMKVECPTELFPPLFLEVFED
In short: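 HEK293T TRb-bla (GAL4 DBD + hTRβ LBD), 2% cs-FBS phenol red-free DMEM, 5 h attach; cpds 11-pt triplicate, 18 h 37C; CCF4-AM 2 h RT; 460/530 ratio vs DMSO; CellTiter-Glo viability same wells.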

[13] = TOX21_TRB_BLA_Antagonist_Followup_viability: Viability Assessment in the Tox21 Thyroid Hormone Receptor beta Antagonism Beta-lactamase (BLA) Follow-Up Assay (AID 2283961)
In short: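 HEK293T cells stably expressing GAL4-DBD/human TRβ-LBD with UAS-bla reporter, 3,000 cells/well in phenol red-free DMEM, 2% charcoal-stripped FBS. Compounds at 11 concentrations in triplicate, 18 h at 37C/5% CO2; viability by CellTiter-Glo luminescence after 30 min at room temperature.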

THRB (gene 7068) [14] = target: THRB (gene 7068) (UniProt P10828); assay: TOX21_TRB_COA_Antagonist_Followup_ratio: Tox21 Thyroid Hormone Receptor beta Antagonism through Coactivator Recruitment Follow-Up Assay, Ratio (AID 2283967)
In short: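 Cell-free TR-FRET coactivator recruitment with GST-tagged TRβ LBD (5.0 nM) and fluorescein-labeled SRC-2 peptide (200 nM) detected by terbium anti-GST antibody (2 nM). The 520:495 nm emission ratio was normalized to DMSO (0%) and T3 (100%).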

[15] = target: Retinoic acid receptor RXR-alpha (Homo sapiens) (UniProt P19793); assay: TOX21_TR_RXR_BLA_Antagonist_Followup_ratio: Tox21 Thyroid Hormone Receptor beta Retinoid X Receptor alpha (RXRa) Antagonism Beta-lactamase (BLA) Follow-Up Assay, Ratio (AID 2283972)
Chain of Retinoic acid receptor RXR-alpha (Homo sapiens) (P19793 whole entry, looked up): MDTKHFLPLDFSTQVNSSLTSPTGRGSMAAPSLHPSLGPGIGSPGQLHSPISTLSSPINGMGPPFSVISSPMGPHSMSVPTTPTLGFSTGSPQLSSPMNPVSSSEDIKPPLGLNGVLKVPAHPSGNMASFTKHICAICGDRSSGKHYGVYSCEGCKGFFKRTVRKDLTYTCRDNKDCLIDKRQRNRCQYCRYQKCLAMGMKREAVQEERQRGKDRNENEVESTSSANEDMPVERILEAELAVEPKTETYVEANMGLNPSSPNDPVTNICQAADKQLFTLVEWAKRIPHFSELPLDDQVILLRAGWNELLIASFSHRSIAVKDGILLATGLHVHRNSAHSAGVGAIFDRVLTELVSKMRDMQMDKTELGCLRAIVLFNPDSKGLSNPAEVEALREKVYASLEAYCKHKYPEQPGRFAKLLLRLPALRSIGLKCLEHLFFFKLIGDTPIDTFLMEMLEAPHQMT
In short: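 RXRa-UAS-bla HEK293T cells in phenol red-free DMEM with 2% charcoal-stripped FBS; compounds at 11 concentrations in triplicate, 16 h at 37C. LiveBLAzer FRET-B/CCF4-AM substrate 2 h at room temperature; read as 460:530 nm ratio versus DMSO.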

| Structure (SMILES) | outcome [1] | outcome [2] | outcome [3] | outcome [4] | outcome [5] | outcome [6] | outcome [7] | outcome [8] | outcome [9] | outcome [10] | outcome [11] | AC50 [5] | outcome (THRB (gene 7068) [12]) | outcome [13] | outcome (THRB (gene 7068) [14]) | outcome [15] |
| --- | --- | --- | --- | --- | --- | --- | --- | --- | --- | --- | --- | --- | --- | --- | --- | --- |
| CC1(C)[C@@H](O[C@H]2O[C@H](C(=O)O)[C@@H](O)[C@H](O)[C@H]2O[C@@H]2O[C@H](C(=O)O)[C@@H](O)[C@H](O)[C@H]2O)CC[C@]2(C)[C@H]3C(=O)C=C4[C@@H]5C[C@@](C)(C(=O)O)CC[C@]5(C)CC[C@@]4(C)[C@]3(C)CC[C@@H]12 | inactive | inactive | inactive | inactive | inactive | inactive | inactive | inactive | inactive | inactive | inactive |  |  |  |  |  |
| CC(=O)NCCCS(=O)(=O)O | inactive | inactive | inactive | inactive | inactive | inactive | inactive | inactive | inactive | inactive | inactive |  |  |  |  |  |
| O=C(O)c1cccc(-c2noc(-c3ccccc3F)n2)c1 | inactive | inactive | inactive | inactive |  | inactive | inactive |  |  |  |  | 23 µM (active) | inactive | inactive | inactive | inactive |

From PubChem BioAssay (EPA / NIEHS)
